Source: PubChem BioAssay
Most compounds without a hit are left out; they make up all but 2.8% or so of the library.
SNCA expr inhib: SNCA gene expression inhibition. HEK-293 SNCA-luciferase knock-in, luminescence, 24 h. Potency, µM (series often up to 57.2 µM), inactives show at the top dose activity change, negative = inhibition, hits mostly inhibitors. actives 0.17% (n = 140,000). AID 1671194;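 also: potency is read from the fitted curve at half-maximal effect; plate controls were DMSO cells for no effect and cell-free wells for full effect; nearly all actives have a fitted effect of over 45% in size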
IP6K1 inh: IP6K1 kinase inhibition; actives 0.81% (n = 140,000); AID 1645851; IP6K1 kinase, ADP-Glo luminescence, 2 h; active compounds read low; activity change, % (series mostly up to about 58 µM); in the data active = activity change below about -25%; also: % is scaled to controls: 0 for no effect and ±100 for the full control effect
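ADP-Glo luminescence measures ADP made by human IP6K1 during a 2 h RT reaction with ATP/IP6 (mix at 1.3 mM/130 uM); top library doses 57.5 and 19.1 uM final.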
KDM5B inhibitor: blocks human KDM5B histone demethylase activity; AID 1347165; Potency, µM (doses to about 57.7 µM), hits mostly inhibitors; actives 2.6% (n = 220,000); KDM5B demethylase, FDH-coupled NADH fluorescence (FDH is formaldehyde dehydrogenase); Q9UGL1; also: potency is read from the fitted curve at half-maximal effect; 0% is about no effect; nearly all actives have a fitted effect of over 70% in size
Target sequence (Q9UGL1 whole entry, looked up): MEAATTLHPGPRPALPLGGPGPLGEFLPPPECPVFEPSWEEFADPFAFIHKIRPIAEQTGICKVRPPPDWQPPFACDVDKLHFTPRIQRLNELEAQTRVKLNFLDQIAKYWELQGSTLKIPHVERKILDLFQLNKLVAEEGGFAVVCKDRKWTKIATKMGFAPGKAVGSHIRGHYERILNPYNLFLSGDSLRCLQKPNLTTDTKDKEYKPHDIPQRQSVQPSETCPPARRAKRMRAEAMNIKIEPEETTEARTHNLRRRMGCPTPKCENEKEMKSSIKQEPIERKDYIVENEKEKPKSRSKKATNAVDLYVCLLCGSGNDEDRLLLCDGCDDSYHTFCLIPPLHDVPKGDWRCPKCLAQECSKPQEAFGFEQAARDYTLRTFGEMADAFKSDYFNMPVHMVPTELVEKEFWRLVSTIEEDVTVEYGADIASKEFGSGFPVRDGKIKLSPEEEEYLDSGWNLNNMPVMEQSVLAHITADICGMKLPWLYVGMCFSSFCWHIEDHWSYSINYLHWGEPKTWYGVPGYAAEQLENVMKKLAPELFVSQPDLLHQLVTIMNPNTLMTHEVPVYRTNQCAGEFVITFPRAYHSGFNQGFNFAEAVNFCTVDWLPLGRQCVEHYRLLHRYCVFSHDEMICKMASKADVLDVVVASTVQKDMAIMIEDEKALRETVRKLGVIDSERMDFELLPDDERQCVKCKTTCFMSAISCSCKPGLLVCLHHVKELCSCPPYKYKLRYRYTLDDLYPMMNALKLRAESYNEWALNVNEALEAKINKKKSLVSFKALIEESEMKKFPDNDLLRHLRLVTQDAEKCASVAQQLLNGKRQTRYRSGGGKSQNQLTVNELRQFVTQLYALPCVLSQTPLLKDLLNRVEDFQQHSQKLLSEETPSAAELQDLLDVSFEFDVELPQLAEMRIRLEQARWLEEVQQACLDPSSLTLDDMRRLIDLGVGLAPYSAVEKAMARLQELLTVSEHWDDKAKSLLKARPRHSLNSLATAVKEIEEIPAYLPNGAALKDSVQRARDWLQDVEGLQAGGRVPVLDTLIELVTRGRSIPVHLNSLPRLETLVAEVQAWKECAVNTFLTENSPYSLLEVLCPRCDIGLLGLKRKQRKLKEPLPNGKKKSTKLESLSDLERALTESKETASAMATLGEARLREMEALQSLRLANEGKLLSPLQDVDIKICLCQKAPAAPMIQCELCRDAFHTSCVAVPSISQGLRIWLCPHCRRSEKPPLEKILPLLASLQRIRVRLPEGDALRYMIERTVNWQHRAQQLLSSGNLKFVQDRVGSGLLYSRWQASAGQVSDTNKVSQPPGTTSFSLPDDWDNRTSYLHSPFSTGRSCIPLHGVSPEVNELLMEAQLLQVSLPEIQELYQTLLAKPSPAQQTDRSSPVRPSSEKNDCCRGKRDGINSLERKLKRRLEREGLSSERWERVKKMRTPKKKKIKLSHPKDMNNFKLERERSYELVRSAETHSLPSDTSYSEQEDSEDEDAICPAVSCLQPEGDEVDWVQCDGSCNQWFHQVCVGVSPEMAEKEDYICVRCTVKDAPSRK
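Measured: NADH fluorescence change, 30 min, RT. System: KDM5BΔAP 200 nM final, H3K4me3 peptide, α-KG, Fe(II), ascorbate, NAD⁺ plus FDH, pH 7.5 HEPES. Compounds: titrated, 10 min pre-incubation with enzyme.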
HEK293 viab: reduces viability of HEK-293 SNCA reporter cells. HEK-293-SNCA-luc viability, GF-AFC fluorescence, 24 h. Potency, µM (titrated, usually from 57.1 µM), inactives show at the highest dose activity change, negative = cytotoxicity, usual class: cytotoxic. actives 0.12% (n = 150,000). AID 1671193;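 also: potency is read from the fitted curve at half-maximal effect; 0% = DMSO-treated cells and -100% = medium-only wells without cells; nearly all actives have a fitted effect of over 30% in size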
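Cytotoxicity counterscreen: after 24 h compound treatment of genome-edited SNCA-luciferase HEK-293 cells, live-cell protease substrate GF-AFC read by fluorescence after 30 min; activity scaled between DMSO (0%) and medium-only (-100%), curves Hill-fitted.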
An asterisk follows results filed as active; [ ] = another dose, or the depositor's remark. Unless noted, calls follow the shape of the dose curve; as a rule, active = well fitted curve in the direction sought with a large enough effect; inconclusive = small, poorly fitted or top-dose-only effect, or another doubt; inactive = no such curve, though single readings can be large; an effect the other way counts as inactive or inconclusive.

What do the screens show for `C1=C(CCNc2ncncc2-c2nc(-c3ccccc3)no2)CCCC1`?
SNCA expr inhib: 17%; IP6K1 inh: -6; KDM5B inhibitor: 28µM*; HEK293 viab: 6%

How did Cc1ccc(C)c(N2CCN(C(=O)C3CCCN(c4nnc(-n5cccc5)s4)C3)CC2)c1 (centres undefined) do in these assays?
KDM5B inhibitor: inactive

Results for COc1ccc(-c2cc(C(=O)NCC3CC3)c3c(C4CCCN4)noc3n2)cc1 (centres undefined) ?
SNCA expr inhib: -7%; IP6K1 inh: 3; KDM5B inhibitor: inconclusive; HEK293 viab: 4%

What do the screens show for `C=CCn1cc2c3c(cccc31)[C@H](CC(C)C)N[C@H](C(=O)N1CCOCC1)C2`?
SNCA expr inhib: 14%[87.6 µM]; IP6K1 inh: 4; KDM5B inhibitor: 32µM*; HEK293 viab: -2%[87.6 µM]

What do the screens show for `Cc1nc(CN2C[C@H](C(=O)NCCOc3ccccc3)C[C@@H]2c2ccc(F)cc2)cs1`?
SNCA expr inhib: -29%[87.6 µM]; IP6K1 inh: -3; KDM5B inhibitor: inconclusive; HEK293 viab: -29%[87.6 µM]

How did CC(=O)N[C@@H]1CN(Cc2cc(=O)n3[nH]cnc3n2)C[C@H]1c1ccc(C)o1 do in these assays?
SNCA expr inhib: 0%; IP6K1 inh: 21; KDM5B inhibitor: 22µM*; HEK293 viab: 2%

Results for CCc1ccccc1-n1nc(-c2c(C)nc3scc(CC(=O)NCc4ccccc4)n3c2=O)cc1C ?
SNCA expr inhib: 9%; IP6K1 inh: 4; KDM5B inhibitor: inconclusive; HEK293 viab: 2%

What do the screens show for `CS(=O)(=O)c1oc(-c2ccc(F)cc2)nc1S(=O)(=O)c1ccc(Cl)cc1`?
SNCA expr inhib: 9%; IP6K1 inh: -10; KDM5B inhibitor: inactive; HEK293 viab: -6%

Results for O=C(Nc1ccc(Cl)cc1)N1CCCN(c2ccc3nnc(-c4ccccc4)n3n2)CC1 ?
IP6K1 inh: 9

What do the screens show for `COc1cccc(-c2nc(N3CCOCC3)cc3c2CN(CC(F)(F)F)C3=O)c1OC`?
SNCA expr inhib: 19%[87.6 µM]; IP6K1 inh: 8; KDM5B inhibitor: 32µM*; HEK293 viab: 1%[87.6 µM]

How did COc1ccc(/C=C/c2ccc3c(c2)C(=O)N2C[C@@H](NS(C)(=O)=O)C[C@H]2C(=O)N3)cc1 do in these assays?
SNCA expr inhib: 0%; IP6K1 inh: 2; KDM5B inhibitor: inconclusive; HEK293 viab: -9%

Results for CCc1noc(-c2ccn3c(CNC(=O)c4cc(F)cc(F)c4)nnc3c2)n1 ?
SNCA expr inhib: -26%; IP6K1 inh: 6; KDM5B inhibitor: 25µM*; HEK293 viab: 3%

How did CC(C)NC(=O)c1nc(-c2ccc(Cl)cc2)c2ccccn12 do in these assays?
SNCA expr inhib: 6%; IP6K1 inh: -20; KDM5B inhibitor: 89µM*; HEK293 viab: 8%

Results for O=C(CC1CCCCC1)NCc1nnc2c(-c3nc(C4CC4)no3)cccn12 ?
SNCA expr inhib: 35%; IP6K1 inh: 12; KDM5B inhibitor: 16µM*; HEK293 viab: -2%

How did Cc1noc(-c2ccc3c(c2)OCO3)c1C(=O)NCc1cccc(Cl)c1 do in these assays?
SNCA expr inhib: 5%; IP6K1 inh: 1; KDM5B inhibitor: 32µM*; HEK293 viab: 8%

What do the screens show for `COc1ccc(Cl)cc1-c1ccc2c(c1)C(=O)N1CCN(C(=O)c3cccs3)C[C@@H]1C(=O)N2`?
SNCA expr inhib: -18%; IP6K1 inh: 21; KDM5B inhibitor: 28µM*; HEK293 viab: -6%

Results for O=c1c2nc(Nc3cccc(F)c3)ccc2ncn1Cc1ccccc1 ?
SNCA expr inhib: 11%[87.6 µM]; IP6K1 inh: 6; KDM5B inhibitor: inconclusive; HEK293 viab: inconclusive

Results for COc1ncccc1-c1nc(-c2c(C)noc2C)cc2c1cc(C)n2C ?
SNCA expr inhib: 67%[87.6 µM]; IP6K1 inh: -8; KDM5B inhibitor: inactive; HEK293 viab: 2%[87.6 µM]

What do the screens show for `O=C(NCc1nnc2ccc(-c3ccc(F)cc3)nn12)c1cc(Cl)ccc1F`?
SNCA expr inhib: -17%; IP6K1 inh: -1; KDM5B inhibitor: 25µM*; HEK293 viab: -8%

What do the screens show for `O=C(Nc1nc2ccc(F)cc2s1)c1nc(S(=O)(=O)Cc2ccccc2F)ncc1Cl`?
SNCA expr inhib: inconclusive; IP6K1 inh: -40*; KDM5B inhibitor: inconclusive; HEK293 viab: inconclusive

How did COc1cccc(-c2nc(-c3nnn4c3COC(c3ccc(Cl)cc3)C4)no2)c1OC (centres undefined) do in these assays?
SNCA expr inhib: 17%; IP6K1 inh: 0; KDM5B inhibitor: 25µM*; HEK293 viab: 7%

Results for Cn1nc(C(C)(C)C)cc1C(=O)NNC(=O)c1ccc(C(F)(F)F)cc1 ?
KDM5B inhibitor: inactive
